# The source made the active and inactive calls.
# Key:
# [1] = optical density shifts of acrAB sulA E. coli – strain DRC41, OD650, 48 h, E. coli filamentation inducer project, primary screen (AID 1152); details: higher = more signal, called active from +8 up or from −8 down;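 note: E. coli MC1000 strain DRC41 lacking acrAB efflux pump and sulA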
# [2] = probe aLefty1 binding on compound microarray – biochemical, small-molecule microarray, 635/667 nm fluorescence, primary screen (AID 1153); details: higher = more signal;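 note: score merges spot fluorescence with signal-to-noise ratio from the scanned slide images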
# [3] = plasmodial surface anion channel blockers, osmotic lysis – cell-based, P. falciparum Indochina, OD700, 1 h, primary screen (AID 1154); details: P. falciparum Indochina infected RBC osmotic lysis, higher = more signal, called active from +8 up or from −8 down
# [4] = plasmodial surface anion channel blockers, osmotic lysis – cell-based, P. falciparum Indochina, OD700, 2 h, primary screen (AID 1155);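 note: lysis reports solute entry through the parasite surface anion channel PSAC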; details: P. falciparum Indochina infected erythrocytes, higher = more signal, called active from +8 up or from −8 down
# [5] = changes in parasitized red cell lysis, either direction – P. falciparum Indochina, OD700, 3 h, PSAC antagonist project, primary screen (AID 1156); details: P. falciparum-infected erythrocytes, osmotic lysis, higher = more signal, called active from +8 up or from −8 down
# [6] = plasmodial surface anion channel blockers, osmotic lysis – cell-based, P. falciparum Indochina, OD700, 18 h, primary screen (AID 1157); details: P. falciparum Indochina infected erythrocytes, osmotic lysis OD700, 18 h; higher = more signal, called active from +8 up or from −8 down
# [7] = S6 kinase pathway phospho-S6 level changes – cell-based, A549, cytoblot, luminescence, serum-stimulated, primary screen (AID 1158); details: 5 h, higher = more signal;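 note: serum-stimulated A549 lung adenocarcinoma cells; signal is phosphorylated S6 detected by cytoblot immunostaining with HRP secondary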
# [8] = target: NADPH oxidase 2 (Homo sapiens) (UniProt P04839); assay: compounds shifting NOX2 Amplex Red fluorescence – cell-based, HEK293-NOX2, PMA-stimulated, NOX inhibitor project, primary screen (AID 1159); details: 45 min, higher = more signal, called active from +8 up or from −8 down; note: test concentration not given here
# [9] = target: NADPH oxidase 4 (Homo sapiens) (UniProt Q9NPH5); assay: compounds shifting NOX4 Amplex Red fluorescence – cell-based, HEK293-NOX4, tetracycline-induced, NOX inhibitor project, primary screen (AID 1160); details: HEK293-NOX4, Amplex Red H2O2 fluorescence, 45 min; higher = more signal, called active from +8 up or from −8 down
# [10] = target: NADPH oxidase 5 (Homo sapiens) (UniProt Q96PH1); assay: compounds shifting NOX5 Amplex Red fluorescence – cell-based, HEK293-NOX5, NOX inhibitor project, primary screen (AID 1161); details: HEK293-NOX5, ionomycin, 45 min, higher = more signal
# [11] = compound effects on lung adenocarcinoma cell viability – A549, calcein-AM fluorescence, 48 h, basal, profiling panel (AID 1162); details: higher = more signal; note: test concentration not given here
# [12] = compound effects on differentiated 3T3-L1 adipocyte viability – cell-based, 3T3-L1 adipocytes, calcein-AM fluorescence, 48 h, basal, profiling panel (AID 1163); details: 3T3-L1 adipocytes viability, higher = more signal; note: test concentration not given here
# [13] = compound effects on hepatocellular carcinoma cell viability – HepG2, calcein-AM fluorescence, 48 h, basal, profiling panel (AID 1164); details: higher = more signal; note: test concentration not given here
# [14] = compound effects on multiple myeloma cell viability – MM1S, calcein-AM fluorescence, 48 h, basal, profiling panel (AID 1165); details: higher = more signal;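 note: viability of MM1S multiple myeloma cells under basal unstimulated conditions; test concentration not given here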
# [15] = calcein-AM signal in unstimulated myeloma cells – cell-based, calcein-AM fluorescence, 48 h, PK04 Diversity Set, profiling panel (AID 1166); details: RPMI8226 myeloma viability, higher = more signal;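 note: cells grown under basal conditions without added stimulus; test concentration not given here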
# [16] = JC-1 mitochondrial signal, unstimulated HepG2 cells – cell-based, JC-1 fluorescence, 24 h, 100 nL compound, profiling panel (AID 1167); details: HepG2 mitochondrial potential, higher = more signal; note: test concentration not given here
# [17] = JC-1 mitochondrial signal, unstimulated adipocytes – cell-based, JC-1 fluorescence, 3T3-L1 adipocytes, 24 h, 100 nL compound, profiling panel (AID 1168); details: JC-1 mitochondrial fluorescence, higher = more signal, called active from +8 up or from −8 down; note: test concentration not given here
# [18] = JC-1 mitochondrial signal, unstimulated myeloma cells – cell-based, JC-1 fluorescence, RPMI8226, 24 h, 100 nL compound, profiling panel (AID 1169); details: JC-1 mitochondrial potential fluorescence, higher = more signal; note: test concentration not given here
# [19] = JC-1 mitochondrial signal, unstimulated MM1S myeloma – cell-based, JC-1 fluorescence, 24 h, 100 nL compound, profiling panel (AID 1170); details: MM1S mitochondrial potential, higher = more signal; note: test concentration not given here
# [20] = resazurin metabolic signal in A549 cells – cell-based, resazurin fluorescence, 24 h, PK04 Diversity Set, profiling panel (AID 1171); details: A549 viability, higher = more signal, called active from +8 up or from −8 down; note: test concentration not given here
# NADPH oxidase 4 (Homo sapiens), sequence (Q9NPH5 whole entry, looked up): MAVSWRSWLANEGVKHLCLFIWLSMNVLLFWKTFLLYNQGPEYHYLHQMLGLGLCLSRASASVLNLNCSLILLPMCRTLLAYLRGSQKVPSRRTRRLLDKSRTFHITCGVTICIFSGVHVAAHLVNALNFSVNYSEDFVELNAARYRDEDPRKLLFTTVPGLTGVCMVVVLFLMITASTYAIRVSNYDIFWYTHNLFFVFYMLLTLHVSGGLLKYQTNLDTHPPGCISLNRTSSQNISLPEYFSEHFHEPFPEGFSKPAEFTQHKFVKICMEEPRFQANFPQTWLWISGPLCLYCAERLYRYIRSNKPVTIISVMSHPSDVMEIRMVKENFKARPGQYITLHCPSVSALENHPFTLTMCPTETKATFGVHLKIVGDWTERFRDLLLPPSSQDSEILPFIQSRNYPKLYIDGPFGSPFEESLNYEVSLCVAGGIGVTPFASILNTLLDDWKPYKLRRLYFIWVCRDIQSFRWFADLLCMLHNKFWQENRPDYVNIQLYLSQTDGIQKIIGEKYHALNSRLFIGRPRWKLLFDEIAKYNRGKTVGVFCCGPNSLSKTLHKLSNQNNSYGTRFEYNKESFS
# NADPH oxidase 5 (Homo sapiens), sequence (Q96PH1 whole entry, looked up): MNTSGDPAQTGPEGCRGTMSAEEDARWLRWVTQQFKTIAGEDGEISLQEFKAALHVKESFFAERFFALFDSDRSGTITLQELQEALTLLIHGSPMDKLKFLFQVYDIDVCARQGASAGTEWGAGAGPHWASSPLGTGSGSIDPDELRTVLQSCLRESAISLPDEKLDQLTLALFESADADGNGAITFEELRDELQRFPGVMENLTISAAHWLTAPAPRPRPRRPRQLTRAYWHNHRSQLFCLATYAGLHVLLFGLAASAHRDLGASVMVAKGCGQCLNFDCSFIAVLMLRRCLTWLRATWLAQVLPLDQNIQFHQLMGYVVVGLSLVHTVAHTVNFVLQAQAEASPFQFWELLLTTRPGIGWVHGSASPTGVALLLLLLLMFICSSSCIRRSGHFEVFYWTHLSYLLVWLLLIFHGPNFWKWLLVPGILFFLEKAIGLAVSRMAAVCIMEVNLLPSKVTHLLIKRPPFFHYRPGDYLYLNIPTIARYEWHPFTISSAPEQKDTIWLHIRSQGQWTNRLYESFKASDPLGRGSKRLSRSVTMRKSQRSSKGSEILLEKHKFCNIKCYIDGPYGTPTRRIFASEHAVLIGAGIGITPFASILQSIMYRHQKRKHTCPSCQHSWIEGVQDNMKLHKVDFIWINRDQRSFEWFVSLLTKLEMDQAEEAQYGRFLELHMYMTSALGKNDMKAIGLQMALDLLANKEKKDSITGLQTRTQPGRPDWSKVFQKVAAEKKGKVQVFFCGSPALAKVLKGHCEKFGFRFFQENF
# NADPH oxidase 2 (Homo sapiens), sequence (P04839 whole entry, looked up): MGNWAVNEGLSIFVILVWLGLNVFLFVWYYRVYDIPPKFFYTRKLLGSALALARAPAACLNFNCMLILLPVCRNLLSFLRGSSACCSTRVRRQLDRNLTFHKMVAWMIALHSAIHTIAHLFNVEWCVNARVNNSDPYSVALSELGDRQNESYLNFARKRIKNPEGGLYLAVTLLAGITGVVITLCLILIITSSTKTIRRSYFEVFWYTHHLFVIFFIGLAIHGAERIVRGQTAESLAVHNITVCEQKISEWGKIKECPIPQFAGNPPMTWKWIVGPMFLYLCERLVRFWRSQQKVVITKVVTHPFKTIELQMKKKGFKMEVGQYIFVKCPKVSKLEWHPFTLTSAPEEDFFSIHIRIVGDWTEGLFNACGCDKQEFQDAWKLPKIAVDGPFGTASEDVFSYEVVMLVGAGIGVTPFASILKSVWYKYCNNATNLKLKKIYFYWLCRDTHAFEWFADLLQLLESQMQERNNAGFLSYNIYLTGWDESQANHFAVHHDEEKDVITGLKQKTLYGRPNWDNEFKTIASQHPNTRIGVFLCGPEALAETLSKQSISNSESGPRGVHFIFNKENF
Structure (SMILES),z-score [1],composite z-score [2],z-score [3],z-score [4],z-score [5],z-score [6],z-score [7],z-score [8],z-score [9],z-score [10],z-score [11],z-score [12],z-score [13],z-score [14],z-score [15],z-score [16],z-score [17],z-score [18],z-score [19],z-score [20]
C=C(COC)/C(=C/C[C@H](OC(=O)c1ccncc1)c1cccc(OCCO)c1)c1cnc2ccccc2c1,-0.223 (inactive),0.317,9.54 (active),0.936 (inactive),0.426 (inactive),0.431 (inactive),0.231,-0.0605 (inactive),0.24 (inactive),-0.3,-0.0119,0.222,0.596,-2.77,-0.0229,0.327,-0.0487 (inactive),0.568,-0.704,0.251 (inactive)
C=C(COC)C(=O)CC[C@@H](OC(C)=O)c1ccc(OCCO)cc1,-0.297 (inactive),-0.007,2.52 (inactive),0.27 (inactive),0.133 (inactive),0.0871 (inactive),0.239,-0.352 (inactive),-0.885 (inactive),-0.112,0.453,0.327,-0.446,-3.18,-0.311,-1.28,-0.979 (inactive),-0.652,-0.655,-0.412 (inactive)
COC(=O)C1(CC(C)C)C=C2C(=C(C(C)C)C(=O)C2C)CN1 (stereo not given),-1.85 (inactive),0.302,1.06 (inactive),-0.385 (inactive),1.07 (inactive),0.274 (inactive),-0.38,0.377 (inactive),-1.05 (inactive),-2.44,-1.49,-0.404,-1.43,0.0112,-1.31,-1.31,-1.46 (inactive),0.105,-0.919,-0.697 (inactive)
C=C(CCCC)/C(=C/C[C@H](OC(C)=O)c1cccc(OCCO)c1)c1cc(C(=O)OC)ccc1OC,1.19 (inactive),-0.007,21 (active),3.75 (inactive),2.43 (inactive),1.21 (inactive),-0.377,1.39 (inactive),1.02 (inactive),-0.963,2.28,0.477,0.651,-0.965,-2.14,2.19,0.18 (inactive),-0.111,0.309,2.7 (inactive)
COc1ccc(CC[C@H](O)c2cccc(OCC(=O)OC(C)(C)C)c2)cc1,-0.636 (inactive),0.163,22.8 (active),6.97 (inactive),0.597 (inactive),0.794 (inactive),0.118,-2.52 (inactive),-0.941 (inactive),-4.03,-1.42,0.71,-2.12,-2.52,-1.31,-2.71,1.69 (inactive),-0.84,-0.835,0.41 (inactive)
NC(=O)N1C(=O)C2C(C1=O)C1C=C(CCCO)C2C(c2ccc(CN3CCCC3)cc2)N1Cc1cccc(OC(F)(F)F)c1 (stereo not given),-0.267 (inactive),-0.101,1.86 (inactive),0.63 (inactive),0.0703 (inactive),0.208 (inactive),-0.267,-1.4 (inactive),-0.76 (inactive),-1.04,0.0272,-0.0602,-0.215,-3.34,-0.614,0.221,-0.348 (inactive),0.708,-0.275,0.657 (inactive)
CCCCC(O)C1C=CC2C(=O)NC(=O)C2N1Nc1ccc(Cl)cc1Cl (stereo not given),-1.73 (inactive),0.396,2.42 (inactive),1.53 (inactive),0.39 (inactive),0.998 (inactive),-0.787,-0.461 (inactive),-5.64 (inactive),-3.41,-1.99,0.266,-2.39,-1.55,-2.27,-2.38,-0.831 (inactive),-0.64,0.724,-1.99 (inactive)
O=C1c2ccccc2[C@@]2(Cc3ccccc3N(Cc3ccccc3)C2=O)[C@H](c2ccc(CO)cc2)N1Cc1ccccc1,-0.757 (inactive),-0.147,-0.0384 (inactive),0.0732 (inactive),0.0046 (inactive),-0.11 (inactive),0.244,0.0584 (inactive),0.572 (inactive),-0.107,-0.574,-0.269,-0.643,0.0744,-0.851,-0.0723,-0.271 (inactive),0.167,-0.353,-0.381 (inactive)
[N-]=[N+]=NCc1ccccc1[C@H]1OC(c2ccc(OCCCO)cc2)=N[C@@]1(Cc1ccccc1)C(=O)N1CCOCC1,-0.686 (inactive),0.321,28.8 (active),25.7 (active),2.96 (inactive),2.24 (inactive),0.692,-0.0281 (inactive),0.154 (inactive),-0.526,0.281,0.491,0.556,-1.45,-1.11,0.213,-1.67 (inactive),-0.887,0.35,1.56 (inactive)

# — PubChem BioAssay
